# Screening data as filed in PubChem BioAssay.
# tim23-1 inh – growth inhibitors of tim23-1 mutant yeast, primary screen, luminescence, uHTS | S. cerevisiae tim23-1 growth, BacTiter-Glo luminescence, 24 h | inhibition, % at 20 µM | actives 1.3% (n = 330,000) | AID 463212, 2010;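 active = growth inhibition of the mutant yeast at or above 50%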;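 note: temperature-sensitive mutant grown at 25 °C; plate controls were DMSO-treated mutant yeast for no effect and medium wells lacking yeast for full effect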
# TIM10 inh – growth inhibitors of isogenic TIM10 control yeast, primary screen, counter-screen for tim10-1 yeast inhibitor project, luminescence, uHTS | S. cerevisiae TIM10 strain growth, BacTiter-Glo luminescence, 24 h | inhibition, % at 10 µM | actives 1.4% (n = 330,000) | AID 463195, 2010;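 active = inhibition of 40% or more at the single tested concentration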;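 note: wild-type TIM10 isogenic control strain grown at permissive 25 °C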
# Rce1 inh – yeast Rce1p protease inhibitors, primary screen, biochemical, fluorescence, cell-free homogeneous | actives 0.27% (n = 290,000) | calls only | CAAX prenyl protease 2 (Saccharomyces cerevisiae (strain ATCC 204508 / S288c)), Q03530 | yeast membranes, quenched prenylated peptide cleavage fluorescence | AID 2563, 2010;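 active = fall in fluorescence gain of 50% or more versus controls, with final raw signal at or below 3038400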;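 note: plate controls were neutral control wells for no effect and wells lacking membranes for full effect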
# Target sequence (Q03530 whole entry, looked up): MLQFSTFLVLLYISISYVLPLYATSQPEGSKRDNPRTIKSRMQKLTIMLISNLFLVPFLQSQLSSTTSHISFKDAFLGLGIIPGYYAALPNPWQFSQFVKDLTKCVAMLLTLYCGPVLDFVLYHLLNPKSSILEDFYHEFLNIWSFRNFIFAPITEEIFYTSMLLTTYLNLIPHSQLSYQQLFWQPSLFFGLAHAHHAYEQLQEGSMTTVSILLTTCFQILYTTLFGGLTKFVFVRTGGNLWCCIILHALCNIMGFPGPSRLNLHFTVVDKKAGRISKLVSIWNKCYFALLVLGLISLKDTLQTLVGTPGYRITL
# tim10-1 inh – growth inhibitors of tim10-1 mutant yeast, primary screen, luminescence, uHTS | S. cerevisiae tim10-1 ts strain growth, BacTiter-Glo, 24 h | inhibition, % at 20 µM | actives 2.2% (n = 330,000);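 active = inhibition of at least 40%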;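 note: mutant grown at 25 °C; 0% = DMSO wells with yeast and 100% = wells holding no yeast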
# PfHsp90 yeast 2 – growth inhibition of PfHsp90-expressing yeast, primary screen, antimalarial PfHsp90 inhibitor project, S. cerevisiae, BacTiter-Glo luminescence, single point, set 2; inhibition, % at 9.4 µM; BacTiter-Glo ATP, 48 h; yeast lacking PDR1 and PDR3 efflux regulators; actives 0.32% (n = 310,000);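 active = every replicate shows inhibition above about 80%, whatever the replicate mean, limit read from the data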;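 note: 0% = DMSO neutral controls and 100% = 20 µM radicicol positive controls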
# tim10 confirm – growth inhibitors of wild-type TIM10 yeast, confirmation, counter-screen for tim10-1 synthetic lethality project, single concentration, luminescence, S. cerevisiae; shares compounds with TIM10 inh; S. cerevisiae tim10 strain growth, BacTiter-Glo luminescence, 24 h; inhibition, % at 10 µM; actives 63% (n = 4,600); AID 463215, 2010;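 active = inhibition of yeast growth at or above a set limit in either of two replicates at 10 µM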;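 note: this counterscreen used the strain with wild-type TIM10; 0% = yeast with DMSO and 100% = medium wells lacking yeast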
# The depositor's hits bear a star; i = inactive; nt = not tested or not shown. The list is not random: actives were taken first. Their share in the collection is about 3.7%.
SMILES,tim23-1 inh,TIM10 inh,Rce1 inh,tim10-1 inh,PfHsp90 yeast 2,tim10 confirm
CCOC(=O)c1cccc(NC(=O)/C=C/c2cccc([N+](=O)[O-])c2)c1,1,10,i,10,0,nt
Cc1cc(C)c(S(=O)(=O)N2CCCOC2CNC(=O)C(=O)NCc2ccccn2)c(C)c1 (stereo not given),6,6,nt,15,7,nt
COC(=O)c1[nH]c2cc(OC)ccc2c1NC(=O)CCN1CCCCC1,-12,1,i,-6,13,nt
Cc1[nH]c2ccccc2c1CCNC(=O)c1ccc2c(c1[N+](=O)[O-])C(=O)c1ccccc1C2=O,37,45*,i,31,-8,14
N#C/C(=C\c1ccc(C(=O)O)cc1)S(=O)(=O)c1cc(Br)ccc1Br,45,42*,i,32,nt,18
O=C(CN1c2ccccc2S(=O)(=O)c2ccccc21)Nc1ccccc1F,17,4,i,25,-7,nt
C/C(=N\NC(=O)c1nn(C)cc1Br)c1cccc(NC(=O)C2CCCC2)c1,8,22,i,11,47,nt
COc1ccc(CNC(=O)C/C(C)=N/NC(=O)COc2cccc(C)c2)cc1,1,14,i,6,-19,nt
O=C1CC(N2CCN(c3ccccn3)CC2)C(=O)N1CC(c1ccccc1)c1ccccc1 (stereo not given),15,42*,i,26,-7,31
Cc1ccc(S(=O)(=O)N2CCN(S(C)(=O)=O)C2C)cc1 (stereo not given),15,17,i,7,-10,nt
O=C1c2cccc(OCC(=O)N3CCCc4ccccc43)c2CCN1Cc1ccc(F)cc1,43,43*,i,34,-13,-50
Cc1ccc(-c2csc(NC(=O)C3=NN(c4ccccc4)C(=O)CC3)n2)cc1,34,40*,i,33,7,33*
COc1ccc(C(C(=O)NCC2CCCO2)N(C(=O)CNC(=O)c2cccs2)c2ccccc2C)cc1OC (stereo not given),3,1,i,3,0,nt
CC(C)(C)c1ccc(OCCn2nc(C(=O)O)c3ccccc3c2=O)cc1,18,20,i,9,-7,nt
O=c1cc(CN2CCN(c3cccc(C(F)(F)F)c3)CC2)nc2sccn12,5,26,i,25,nt,nt
COC(=O)c1cc2ccccc2c(-c2c(OC)c(C(=O)OC)cc3ccccc23)c1OC,46,44*,i,30,nt,30*
COc1nnc(-c2ccc(N3CCOCC3)c(NC(=O)C3CCCCC3)c2)c2ccccc12,33,41*,i,35,-10,25
O=C(C1CCC(Cn2c(=S)[nH]c3ccccc3c2=O)CC1)N1CCN(c2ccccc2)CC1 (stereo not given),31,46*,i,26,nt,37*
OCCN1CCN(CCCc2c3c(cc4c2CCC4)CCC3)CC1,0,-16,i,-9,7,nt
Nc1c2c(nc3sc4c(c13)CCCC4)-c1ccccc1CC2,23,43*,i,22,-2,41*
O=C(N/N=C/c1cccc(OC(=O)c2ccco2)c1)c1ccc(F)cc1,14,41*,i,13,17,32*
CCCCN(C(=O)C1CCCC1)c1c(N)n(Cc2ccccc2)c(=O)[nH]c1=O,0,-3,nt,-7,-12,nt
CC(C)=CCC/C(C)=C/Cc1c(O)ccc(C(=O)/C=C/c2ccc(O)cc2)c1O,1,15,i,-60,50,nt
CCOc1ccc(S(=O)(=O)n2c([N+](=O)[O-])cnc2C)c(C)c1C,12,97*,i,-2,2,11
COc1ccc(Br)cc1CNC(=O)Nc1cccs1,13,51*,i,29,nt,39*
Cc1cccc(C(=O)Nc2cccc(C(=O)N/N=C/c3ccncc3)c2)c1,10,5,i,12,3,nt
CC(C)(C)c1cc(NCc2ccccn2)n2ncc(-c3ccccc3)c2n1,43,52*,i,28,108*,42*
COC(=O)CSc1nnc(CNc2ccc(Cl)cc2)n1-c1ccccc1,-272,14,i,-22,-63,nt
Cn1c(SCC(=O)Nc2cc(C(C)(C)C)nn2-c2ccccc2)nc2ccccc21,40,43*,i,29,-16,-20
O=C(Cc1ccccc1)N/N=C/c1cc(Br)cc(Cl)c1O,38,45*,i,39,9,51*
